Compounds with a hit are over-represented: about 7.8% of the library has one in this group of screens.
HCV inh – blocks hepatitis C virus; Huh7.5.1 HCVcc-Cre infection, luciferase reporter, 44 h; Potency, µM (highest dose often 41.8 µM), hits mostly inhibitors; hit rate 3.4% among 340,000; active means well fitted inhibition curve with a large enough effect; inconclusive means small, poorly fitted or top-dose-only effect, or another doubt; inactive means no such curve, though single readings can be large or run the other way
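Seed cells (1,000/well) for 4 h; treat with compound and infect with HCVcc-Cre, moi about 0.5. Incubate 44 h, then detect luciferase activity.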
HCMV antiviral – human cytomegalovirus inhibition; activity change, negative = inhibition, % at 57.5 µM; hit rate 4.5% among 410,000; HFF cells, HCMV-luciferase reporter, 72 h; hits give low values; in the data active means activity change below about -60%; inconclusive means no clear call, values can overlap the other calls; inactive means above about -39%
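Inhibition of viral replication was scored as loss of reporter luminescence in HFFs infected with HCMV-luciferase (MOI 1 PFU/cell) for 72 h; compounds tested at 2 doses, normalized to buffer and Salinomycin controls.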
Vaccinia Venus – inhibitors of vaccinia virus (Venus reporter); Potency, µM (highest dose often 36.5 µM), usual class: inhibitors; Vaccinia virus Venus reporter expression, fluorescence; hit rate 0.46% among 330,000; calls by dose curve; tested in A549 cells; further: nearly all actives have a fitted effect of over 30% in size
Marburg entry inh – inhibitors of Marburg virus binding or cell entry; Marburg virus pseudotyped entry inhibition, cell reporter; Potency, µM (titrated, usually from 37.8 µM), actives largely listed as inhibitors; hit rate 1.8% among 300,000; AID 540276; calls by dose curve; tested in HEK293 cells
Vaccinia mCherry – inhibitors of vaccinia virus infection (mCherry reporter signal) | Vaccinia virus mCherry reporter infection, fluorescence | AID 720579 | hit rate 0.63% among 310,000 | Potency, µM (titrated, usually from 36.5 µM), most hits filed as inhibitors; calls by dose curve; tested in A549 cells; further: nearly all actives have a fitted effect of over 35% in size
Lassa entry inh – blocks Lassa virus binding to or entry into cells; AID 540256; hit rate 1.2% among 300,000; Lassa virus pseudotype entry inhibition, cell reporter; Potency, µM (doses to about 37.9 µM), hits mostly inhibitors; calls by dose curve; tested in HEK293 cells; further: nearly all actives have a fitted effect of over 50% in size
Of the large screens only hits and unclear results are named; the others gave an inactive call; ! = repeats disagree.

CCN1CCN(CCCNC(=O)c2ccc3c(c2)N(Cc2ccc(C)cc2)CCS3)CC1	HCV inh 11µM (no result: HCMV antiviral, Vaccinia Venus, Marburg entry inh, Vaccinia mCherry, Lassa entry inh)
Cc1cc(C)c(C)c(S(=O)(=O)NCC(=O)NCC2CCCCC2)c1C	HCMV antiviral -62, Marburg entry inh inconclusive, Vaccinia mCherry inconclusive
CCOC(=O)Cn1cc(C(=O)c2cccs2)c2ccccc21	HCV inh 8.9µM, Marburg entry inh inconclusive
CNC(=S)N/N=C/C1=CCC2CC1C2(C)C (centres undefined)	Lassa entry inh 1.3µM
CCOC(=O)C1CCN(C(=O)c2ccc3c(c2)NC(=O)/C(=C/c2ccccc2)S3)CC1	HCV inh 11.2µM, HCMV antiviral inconclusive (no result: Vaccinia Venus, Marburg entry inh, Vaccinia mCherry, Lassa entry inh)
COC(=O)C1OC(OC2CC[C@]3(C)C(CC[C@@]4(C)[C@@H]3CC=C3[C@@H]5CC(C)(C)CC[C@]5(C(=O)OC5OC(CO)C(O)C(O)C5O)CC[C@]34C)C2(C)C)C(O)C(O)C1O[C@H]1OCC(O)C(O)C1O (some centres undefined)	HCV inh 10µM (no result: HCMV antiviral, Marburg entry inh, Lassa entry inh)
COc1ccc(N2CCN(c3oc(Cc4ccccc4)nc3C#N)CC2)cc1	Marburg entry inh inconclusive, Lassa entry inh 5.17µM (no result: Vaccinia Venus, Vaccinia mCherry)
CCN(CC(=O)Nc1ccccc1C(F)(F)F)C(=O)c1ccccc1Cc1ccccc1	Marburg entry inh inconclusive, Lassa entry inh 11µM
COc1ccc(-c2csc(NC(=O)C3CCN(C(=O)c4ccc(F)cc4)CC3)n2)cc1OC	Vaccinia Venus inconclusive, Marburg entry inh inconclusive, Lassa entry inh 16µM (no result: HCV inh, HCMV antiviral)
CCCNC(=O)N1CCC(c2nc3ccccc3s2)CC1	HCV inh inconclusive, HCMV antiviral -75 (no result: Vaccinia Venus, Marburg entry inh, Vaccinia mCherry, Lassa entry inh)
COc1cc(C(=O)N/N=C/c2sc(=O)n(-c3ccccc3)c2Cl)cc(OC)c1OC	HCV inh inconclusive, HCMV antiviral inconclusive, Vaccinia Venus inconclusive, Vaccinia mCherry inconclusive, Lassa entry inh inconclusive
O=C(N/N=C/c1ccccc1O)NC12CC3CC(CC(C3)C1)C2	Marburg entry inh inconclusive, Vaccinia mCherry inconclusive, Lassa entry inh inconclusive
CC1CN(S(=O)(=O)c2ccc(NC(=O)c3cc(-c4ccccc4O)n[nH]3)cc2)CC(C)O1 (centres undefined)	HCV inh 8.9µM, HCMV antiviral -98, Marburg entry inh 12µM, Lassa entry inh 21µM (no result: Vaccinia Venus, Vaccinia mCherry)
Cc1ccc2c(c1)C(=O)C1(O)CCN(c3ccccc3)C1=N2 (centres undefined)	none (no result: HCV inh, HCMV antiviral, Marburg entry inh, Lassa entry inh)
CC(C)N(C(=O)Cn1cc(S(=O)(=O)Cc2ccc(Br)cc2)c2ccccc21)C(C)C	none (no result: HCV inh, Marburg entry inh)
COc1ccc(-n2c(SCC3OCCO3)nc3c(sc(=S)n3-c3ccccc3)c2=O)cc1OC	HCV inh inconclusive, Marburg entry inh inconclusive
CCOC(=O)C1CCCN(S(=O)(=O)c2ccc3c(c2)oc(=O)n3C)C1 (centres undefined)	none (no result: HCV inh)
O=C(C[N+]12CCCc3cccc(c31)CCC2)c1ccc2ccc3cccc4ccc1c2c34	none (no result: HCV inh, HCMV antiviral, Marburg entry inh, Lassa entry inh)
CCc1ccc(/C=C2\SC(=S)N(CCCC(=O)N(CCO)c3ccccc3)C2=O)cc1	HCMV antiviral -98, Vaccinia Venus inconclusive, Vaccinia mCherry inconclusive (no result: HCV inh, Marburg entry inh, Lassa entry inh)
CCc1ccccc1NC(=O)Cn1c(-c2nonc2N)nc2ccccc21	none (no result: HCV inh)
CC(=O)OCC1=C(C(=O)O)N2C(=O)[C@@H](NC(=O)Cc3ccccc3)[C@H]2SC1	none (no result: Marburg entry inh, Lassa entry inh)
Cc1ccc([C@H]2C[C@@H](O)[C@H](n3cc(C4CC4)nn3)CN2Cc2cccs2)cc1	Lassa entry inh inconclusive (no result: HCV inh, Marburg entry inh)
CCOC(=O)N1CCc2c(sc3c2c(=O)n(Cc2ccccc2)c(=O)n3CC(=O)Nc2ccc(C)c(C)c2)C1	HCMV antiviral inconclusive (no result: HCV inh)
O=C(Nc1ccc(Oc2cccnc2)cc1)c1ccccc1Cl	HCV inh inconclusive, HCMV antiviral inconclusive
O=C(CN1CCC(c2nc3ccccc3s2)CC1)N1CCCCC1	HCV inh inconclusive, HCMV antiviral -62 (no result: Marburg entry inh, Lassa entry inh)
CC(C)NC(=O)c1ccc2c(=O)n(CC3CCCO3)c(=S)[nH]c2c1 (centres undefined)	none
CN(C)NC(=S)NC(=O)C12CC3CC(CC(C3)C1)C2	Marburg entry inh inconclusive
O=C(N/N=C/c1cc(Br)cc(Br)c1O)c1ccncc1	HCV inh inconclusive, Vaccinia Venus inconclusive, Marburg entry inh inconclusive, Vaccinia mCherry 7.9µM, Lassa entry inh inconclusive
CN1CCN(c2ccc(NC(=O)c3ccc(-c4ccccc4F)o3)cc2)CC1	HCV inh 10µM, Marburg entry inh inconclusive, Lassa entry inh inconclusive
COCCN1CCN(C(=O)c2cnn(-c3ncc4c(n3)-c3ccc(OC)cc3CC4)c2C2CC2)CC1	none (no result: HCV inh, HCMV antiviral, Marburg entry inh, Lassa entry inh)
CCOC(=O)c1c(-c2ccccc2)oc2ccc(OCC(O)CNCCN(C)C)cc12 (centres undefined)	HCV inh inconclusive, Vaccinia Venus inconclusive, Marburg entry inh inconclusive, Vaccinia mCherry 11µM, Lassa entry inh inconclusive
CC1=NN(c2ccc(C)c(C)c2)C(=O)/C1=C\C=C\c1ccc([N+](=O)[O-])o1	HCV inh 11µM, HCMV antiviral -88, Marburg entry inh 3.5µM, Lassa entry inh 7.1µM
CCN1CCN(C(=O)c2ccc3c(c2)N(Cc2ccc(C)cc2)CCS3)CC1	HCMV antiviral -85 (no result: Vaccinia Venus, Marburg entry inh, Vaccinia mCherry, Lassa entry inh)
CCN(CC)C(=O)CSc1nc2c(sc(=S)n2-c2ccccc2)c(=O)n1-c1ccc(OC)cc1OC	HCV inh inconclusive, HCMV antiviral -69 (no result: Vaccinia Venus, Marburg entry inh, Vaccinia mCherry, Lassa entry inh)
CCOC(=O)c1c(-c2ccccc2)oc2ccc(OC)cc12	HCV inh 11µM (no result: Vaccinia mCherry)
CCOC(=O)C1CCN(C(=O)c2cc3ccc4cccnc4c3[nH]2)CC1	Lassa entry inh inconclusive (no result: HCV inh, Marburg entry inh)
CCOC(=O)c1cnc2c(OC)cccc2c1N1CCN(c2ccccc2OC)CC1	HCV inh inconclusive, Marburg entry inh inconclusive, Vaccinia mCherry inconclusive, Lassa entry inh inconclusive
O=C(Nc1cccc(Cl)c1Cl)c1cc2nc(-c3ccc(Cl)cc3)cc(C(F)(F)F)n2n1	none (no result: HCV inh)
COc1ccc(C2/C(=C(/O)c3cnn(-c4ccccc4)c3C)C(=O)C(=O)N2CCN(C)C)cc1OC (centres undefined)	none
Cc1cccc(C)c1OC(=O)CSc1nnc(CNC(=O)c2ccccc2)o1	none (no result: HCV inh)
COc1ccc(N2C(=O)Cc3cc(OC)c(OC)cc3C2c2ccc(F)cc2)cc1 (centres undefined)	none (no result: HCV inh)
Cc1ccc(NC(=O)c2cccn2-c2nnc(N3CCCCC3)s2)cc1Cl	none (no result: HCV inh, Marburg entry inh)
O=C(NCc1ccccc1)C(c1ccccc1)N(Cc1cccs1)C(=O)c1cnccn1 (centres undefined)	Marburg entry inh 21µM (no result: Vaccinia Venus, Vaccinia mCherry)
S=C1NC2=C(CCCC2)C2(CCCCC2)N1	none (no result: Vaccinia mCherry)
COC(=O)c1ccc(C2C(C#N)=C(C)NC3=C2C(=O)CC(C)(C)C3)cc1 (centres undefined)	none
Cc1ccc2cc(C3C(C#N)=C(N)Oc4c3ccc3cccnc43)c(=O)[nH]c2c1 (centres undefined)	HCV inh 11.2µM, HCMV antiviral -103.5, Marburg entry inh inconclusive, Lassa entry inh inconclusive
CCCC/C(C)=N/NC(=O)CN(c1ccc(Br)cc1)S(=O)(=O)c1ccccc1	none
Cc1cc(C(=O)N/N=C/c2cc(Br)cc(Br)c2OC(=O)c2cccc(F)c2)n[nH]1	HCV inh inconclusive, HCMV antiviral -96, Marburg entry inh 18µM, Vaccinia mCherry inconclusive, Lassa entry inh 12µM
CCOC(=O)c1ccc(N2N=C(C)/C(=C/C=C/c3ccco3)C2=O)cc1	Lassa entry inh inconclusive (no result: Vaccinia Venus, Vaccinia mCherry)
